# Laboratory results taken from PubChem BioAssay (NCATS).
# Results filed as inconclusive are left out. Entries that show only a call come without a potency. The source made the active and inactive calls. Unless noted, the call rests on the fitted dose curve; in most records, active means well fitted curve in the direction sought with a large enough effect; inconclusive means small, poorly fitted or top-dose-only effect, or another doubt; inactive means no such curve, though single readings can be large; an effect the other way counts as inactive or inconclusive.
# Assay: qHTS for compounds that reverse cellular toxicity of Amyloid beta (A-beta) peptide in yeast: LOPAC Validation Assay (AID 720559)
# Details: yeast expressing A-beta; series mostly up to 46.1 µM
# In short: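 Activity is expressed relative to DMSO and an equimolar ferric chloride/clioquinol mix. Compounds were pinned into medium with A-beta-expressing yeast, grown 48 hr at 30 C, then read by absorbance at 600 nm.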
row,Compound,outcome
1,CN(C)CCC=C1c2ccccc2CCc2ccccc21,inactive
2,C[C@]12CC[C@@H]3c4ccc(O)cc4CC[C@H]3[C@@H]1CCC2=O,inactive
3,NC(=O)c1ncn([C@@H]2O[C@H](CO)[C@@H](O)[C@H]2O)n1,inactive
4,CNCCC(Oc1ccc(C(F)(F)F)cc1)c1ccccc1 (centres undefined),inactive
5,CN(C)CCCN1c2ccccc2Sc2ccc(Cl)cc21,inactive
6,CCN(CC)CCOC(=O)C1(C2CCCCC2)CCCCC1,inactive
7,Nc1ncnc2c1ncn2[C@@H]1O[C@H](CO)[C@@H](O)[C@H]1O,inactive
8,CN(C)CC[C@@H](c1ccc(Cl)cc1)c1ccccn1,inactive
9,CNC(=O)Oc1ccc2c(c1)[C@]1(C)CCN(C)[C@@H]1N2C,inactive
10,O=C1N=C(O)CN1/N=C/c1ccc(-c2ccc([N+](=O)[O-])cc2)o1,inactive
11,CSc1ccc2c(c1)N(CCC1CCCCN1C)c1ccccc1S2 (centres undefined),inactive
12,C#CCN(C)Cc1ccccc1,inactive
13,CNCC(O)c1ccc(O)c(O)c1 (centres undefined),inactive
14,NC1CCN(c2cccc(Cl)n2)CC1,inactive
15,COCCOC(=O)C1=C(C)NC(C)=C(C(=O)OC/C=C/c2ccccc2)C1c1cccc([N+](=O)[O-])c1 (centres undefined),inactive

# Assay: qHTS for Activators of Parkin Expression: LOPAC Validation Assay (NLuc Reporter) (AID 720572; further: potency means the concentration at half of the fitted maximal effect)
# Details: Parkin promoter NanoLuc reporter cells, luminescence; series mostly up to 46.1 µM
# In short: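 Neuronal cells with a Parkin promoter-driven FLuc/NLuc coincidence reporter were treated 24 h at 37 C in 7-point dose response (LOPAC). NLuc luminescence read after FLuc; signals normalized to DMSO and positive control (100%).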
row,Compound,Potency
1,CN(C)CCC=C1c2ccccc2CCc2ccccc21,inactive
2,C[C@]12CC[C@@H]3c4ccc(O)cc4CC[C@H]3[C@@H]1CCC2=O,inactive
3,NC(=O)c1ncn([C@@H]2O[C@H](CO)[C@@H](O)[C@H]2O)n1,inactive
4,CNCCC(Oc1ccc(C(F)(F)F)cc1)c1ccccc1 (centres undefined),inactive
5,CN(C)CCCN1c2ccccc2Sc2ccc(Cl)cc21,inactive
6,CCN(CC)CCOC(=O)C1(C2CCCCC2)CCCCC1,inactive
7,Nc1ncnc2c1ncn2[C@@H]1O[C@H](CO)[C@@H](O)[C@H]1O,inactive
8,CN(C)CC[C@@H](c1ccc(Cl)cc1)c1ccccn1,inactive
9,CNC(=O)Oc1ccc2c(c1)[C@]1(C)CCN(C)[C@@H]1N2C,inactive
10,O=C1N=C(O)CN1/N=C/c1ccc(-c2ccc([N+](=O)[O-])cc2)o1,inactive
11,CSc1ccc2c(c1)N(CCC1CCCCN1C)c1ccccc1S2 (centres undefined),inactive
12,C#CCN(C)Cc1ccccc1,inactive
13,CNCC(O)c1ccc(O)c(O)c1 (centres undefined),inactive
14,NC1CCN(c2cccc(Cl)n2)CC1,inactive
15,COCCOC(=O)C1=C(C)NC(C)=C(C(=O)OC/C=C/c2ccccc2)C1c1cccc([N+](=O)[O-])c1 (centres undefined),5.17 µM (active)

# Assay: qHTS for Activators of Parkin Expression: LOPAC Validation Assay (FLuc Reporter) (AID 720573)
# Details: Cell line, PRKN promoter firefly luciferase reporter, vehicle wells = 0, positive control = 100%; series mostly up to 46.1 µM
# In short: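 A neuronal cell line harbouring FLuc and NLuc reporters behind the Parkin promoter was exposed to compounds for 24 h. Firefly luciferase signal, measured after 10 min with detection reagent, was scaled to DMSO and positive-control wells.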
row,Compound,outcome
1,CN(C)CCC=C1c2ccccc2CCc2ccccc21,inactive
2,C[C@]12CC[C@@H]3c4ccc(O)cc4CC[C@H]3[C@@H]1CCC2=O,inactive
3,NC(=O)c1ncn([C@@H]2O[C@H](CO)[C@@H](O)[C@H]2O)n1,inactive
4,CNCCC(Oc1ccc(C(F)(F)F)cc1)c1ccccc1 (centres undefined),inactive
5,CN(C)CCCN1c2ccccc2Sc2ccc(Cl)cc21,inactive
6,CCN(CC)CCOC(=O)C1(C2CCCCC2)CCCCC1,inactive
7,Nc1ncnc2c1ncn2[C@@H]1O[C@H](CO)[C@@H](O)[C@H]1O,inactive
8,CN(C)CC[C@@H](c1ccc(Cl)cc1)c1ccccn1,inactive
9,CNC(=O)Oc1ccc2c(c1)[C@]1(C)CCN(C)[C@@H]1N2C,inactive
10,O=C1N=C(O)CN1/N=C/c1ccc(-c2ccc([N+](=O)[O-])cc2)o1,inactive
11,CSc1ccc2c(c1)N(CCC1CCCCN1C)c1ccccc1S2 (centres undefined),inactive
12,C#CCN(C)Cc1ccccc1,inactive
13,CNCC(O)c1ccc(O)c(O)c1 (centres undefined),inactive
14,NC1CCN(c2cccc(Cl)n2)CC1,inactive
15,COCCOC(=O)C1=C(C)NC(C)=C(C(=O)OC/C=C/c2ccccc2)C1c1cccc([N+](=O)[O-])c1 (centres undefined),inactive

# Assay: qHTS assay for small molecule agonists of the antioxidant response element (ARE) signaling pathway measured by Nrf2-dependant transcriptional activity (AID 720636; active means well fitted curve in the direction sought with a large enough effect in the repeat runs; an effect the other way counts as inactive or inconclusive;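 further: HepG2 cells with an ARE-driven luciferase reporter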)
# Details: ARE-luc HepG2, Nrf2 luciferase reporter, 16 h; series mostly up to 92.4 µM
# In short: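 Cells: ARE-luc HepG2 with Nrf2-responsive luciferase. Medium contained 1% dialyzed FBS. Compound exposure lasted 16 hr at 37 C and 5% CO2, followed by ONE-Glo luciferase detection.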
row,Compound,outcome
1,O=S(=O)(O)NC1CCCCC1,inactive
2,CC(O)CN(CCN(CC(C)O)CC(C)O)CC(C)O (centres undefined),inactive
3,CC12CCC(CC1)C(C)(C)O2,inactive
4,C[C@]12CC[C@@H]3c4ccc(O)cc4CC[C@H]3[C@@H]1CCC2=O,inactive
5,CC(O)COc1ccccc1 (centres undefined),inactive
6,COc1ccccc1O,inactive
7,CCCc1c(OCCCCc2nn[nH]n2)ccc(C(C)=O)c1O,inactive
8,Cc1c(O)cccc1C(=O)N[C@@H](CSc1ccccc1)[C@H](O)CN1C[C@H]2CCCC[C@H]2C[C@H]1C(=O)NC(C)(C)C,inactive
9,NCCNCCNCCNCCN,inactive
10,NC(=O)c1ncn([C@@H]2O[C@H](CO)[C@@H](O)[C@H]2O)n1,inactive
11,CN(C)CCCN1c2ccccc2Sc2ccc(Cl)cc21,inactive
12,Cc1cccc(Nc2cc(Cl)nc(SCC(=O)O)n2)c1C,inactive
13,CCCCC(CC)COC(=O)c1ccccc1O (centres undefined),inactive
14,CCCCCCCCCCCCOS(=O)(=O)O,inactive
15,Cc1cc2nc3c(=O)[nH]c(=O)nc-3n(C[C@H](O)[C@H](O)[C@H](O)CO)c2cc1C,inactive
16,NCCNCCNCCN,inactive
17,CNC(=O)Oc1ccc2c(c1)[C@]1(C)CCN(C)[C@@H]1N2C,inactive
18,O=C1c2c(O)cccc2Cc2cccc(O)c21,inactive
19,Oc1cccc(O)c1,inactive
20,CC1(C)[C@@H]2CC[C@@]1(C)C(=O)C2,inactive
21,O=C1O[C@H]([C@@H](O)CO)C(O)=C1O,inactive
22,O=C1NS(=O)(=O)c2ccccc21,inactive
23,CN(C)CCOC(C)(c1ccccc1)c1ccccn1 (centres undefined),inactive
24,Cc1cc(CC(=O)O)n(C)c1C(=O)c1ccc(Cl)cc1,inactive
